Source: PubChem BioAssay
Calls of active or inactive are those of the source. No rule for the calls is given here.

Each molecule was assayed against Pantothenate synthetase (Mycobacterium tuberculosis (strain ATCC 25618 / H37Rv)) (UniProt P9WIL5) (assay: Coupled enzyme confirmation of inhibitors against recombinant Mtb PanC (AID 375;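 also: 0% = full reaction with vehicle and 100% = no enzyme background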)). Details: coupled enzyme assay; at 10 µM, stronger effect = higher value.
Sequence of Pantothenate synthetase (Mycobacterium tuberculosis (strain ATCC 25618 / H37Rv)) (P9WIL5 whole entry, looked up): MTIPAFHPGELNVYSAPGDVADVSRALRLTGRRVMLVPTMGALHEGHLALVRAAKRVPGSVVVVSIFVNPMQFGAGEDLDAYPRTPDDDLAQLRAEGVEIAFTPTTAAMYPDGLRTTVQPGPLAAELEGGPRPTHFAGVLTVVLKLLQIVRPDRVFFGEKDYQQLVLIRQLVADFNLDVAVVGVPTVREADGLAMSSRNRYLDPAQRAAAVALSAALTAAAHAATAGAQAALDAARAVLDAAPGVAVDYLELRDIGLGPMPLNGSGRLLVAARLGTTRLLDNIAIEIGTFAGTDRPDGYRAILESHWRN

| Compound | inhibition |
| --- | --- |
| Cc1ccc(S(=O)(=O)N(C)CC(=O)NC2CCCC2)cc1 | 0% (inactive) |
| CNC(=O)OC(C)CNS(=O)(=O)c1ccc(C)cc1 (stereo not given) | 0% (inactive) |
| CN(Cc1nc(-c2ccncc2)no1)S(=O)(=O)c1ccccc1 | 6% (inactive) |
| CSc1ncc(Cl)c(C(=O)Nc2ccc(S(=O)(=O)N3CCOCC3)cc2)n1 | 0% (inactive) |
| O=c1cc(CSc2ccccn2)c2ccccc2[nH]1 | 3% (inactive) |
| Cc1nc(-c2cccc(N)c2)cs1 | 0% (inactive) |
| Cc1cc(OCC(=O)N2CCCC2)cc(C)c1Cl | 2% (inactive) |
| CCOC(=O)N1CCN(C(=O)c2ccc3nc4cc(Cl)ccc4c(=O)n3c2)CC1 | 8% (inactive) |
| CC(=O)Nc1ccc(S(=O)(=O)Nc2nc3n(n2)C(c2ccccc2)CC(=O)N3)cc1 (stereo not given) | 0% (inactive) |
| CC(C)(C)OC(=O)N1CC(O)CC1C(=O)OCC(=O)c1ccc(Cl)cc1 (stereo not given) | 0% (inactive) |
| Cc1ccc(N(CC(=O)NCC2CCCO2)S(C)(=O)=O)cc1Cl (stereo not given) | 0% (inactive) |
| CCC(=O)OC1(C#CCOc2ccc(OC)cc2)CCN(C)CC1 | 0% (inactive) |
| N#Cc1cnn(Cc2ccc(Cl)cc2)c1N | 0% (inactive) |
| CCN(CC)c1nc2cc(OC)ccc2cc1C#N | 0% (inactive) |
| O=C1NC2c3ccccc3C(=O)N2c2c1cnn2-c1ccccc1 (stereo not given) | 1% (inactive) |
| O=C(COc1ccccc1)Nc1ccccc1N1CCN(c2ccccc2)CC1 | 2% (inactive) |
| COc1ccc(C2C(C(=O)NCCN3CCOCC3)c3ccccc3C(=O)N2C2CCCCC2)cc1 (stereo not given) | 0% (inactive) |
| CN(C)c1ccc(/C=C/C(O)=C2/C(=O)N(C)C3(C)CC2c2ccccc2O3)cc1 (stereo not given) | 0% (inactive) |
| Cc1ccc(S(=O)(=O)N[C@@H](C)C(=O)N2CCC(C(=O)N3CCC[C@H]3C(=O)O)CC2)cc1 | 0% (inactive) |
| CCOC(=O)c1cc(NC(=O)SCC(=O)O)c(C)nc1C | 0% (inactive) |

| Compound | inhibition |
| --- | --- |
| CCCCC(CC)C(=O)Nc1ccccc1C#N (stereo not given) | 0% (inactive) |
| CCOC(=O)N1CCN(S(=O)(=O)c2cc(C)c(C)cc2C)CC1 | 0% (inactive) |
| Cc1c(Cl)cccc1N1C(=O)c2ccccc2C1=O | 0% (inactive) |
| O=C(c1ccc(Br)cc1)N1CCN(S(=O)(=O)c2ccccc2)CC1 | 0% (inactive) |
| CN(C)CCCNC(=O)CCC1CCCCC1 | 6% (inactive) |
| CCn1cc(C(=O)NC2CCc3ccccc32)c(=O)c2ccc(C)nc21 (stereo not given) | 0% (inactive) |
| O=S(=O)(NCC(c1cccnc1)N1CCN(c2ccccc2)CC1)c1cc(F)ccc1F (stereo not given) | 0% (inactive) |
| Cc1noc(C)c1COc1cccc(C(=O)Nc2ccc(C#N)cc2)c1 | 0% (inactive) |
| CC(=O)NS(=O)(=O)c1ccc(N)cc1 | 2% (inactive) |
| COc1ccc(NC(C)=O)cc1NC(=O)CN1CCN(c2ccccn2)CC1 | 0% (inactive) |
| CNCCC=C1c2ccccc2CCc2ccccc21 | 0% (inactive) |
| CC1(C)O[C@@H]2C[C@H]3[C@@H]4CCC5=CC(=O)C=C[C@]5(C)[C@@]4(F)[C@@H](O)C[C@]3(C)[C@]2(C(=O)CO)O1 | 2% (inactive) |
| CCOC(=O)N1CCC(N(C(=O)Nc2cccc(OC)c2)C(C)CC)CC1 (stereo not given) | 0% (inactive) |
| Cc1noc(/C=C/N(C)C)c1S(=O)(=O)N1CCCC(C(=O)NC2CCCCC2)C1 (stereo not given) | 8% (inactive) |
| Cc1ccc(S(=O)(=O)N2CCN(CCO)CC2)cc1-c1nnc2c3ccccc3c(C)nn12 | 0% (inactive) |
| Cc1cc(C)c(S(=O)(=O)N(C)CC(N)=O)c(C)c1 | 0% (inactive) |
| CCn1c(SCc2nc(-c3cccs3)no2)nnc1-c1c[nH]c2ccccc12 | 0% (inactive) |
| Fc1ccc(NCc2nnc(SCc3nnc(-c4ccccc4)o3)n2CC2CCCO2)cc1 (stereo not given) | 0% (inactive) |
| C/C(N)=C(/C#N)C(=O)COC(=O)CCSc1ccccc1 | 0% (inactive) |
| COc1ccccc1-n1c(=O)c2c3c(sc2n2c(SC(C)C)nnc12)CCC3 | 1% (inactive) |
